# Test results reported in the supplement of paper PMC8728848.
# The full list was thinned out, with the strongest signals kept by preference.
# B1: M6PR (Bos taurus), P11456 (protein)
# chain: MMSPLHSSWRTGLLLLLLFSVAVRESWQTEEKTCDLVGEKGKESEKELALLKRLTPLFNKSFESTVGQSPDMYSYVFRVCREAGNHSSGAGLVQINKSNGKETVVGRFNETQIFNGSNWIMLIYKGGDEYDNHCGREQRRAVVMISCNRHTLADNFN
# Assays:
# Test in all cases: glycan array binding signal (z-score within array); higher = stronger binding
# Settings in all cases: glycan notation: IUPAC condensed, linker removed
# [1] = biological target: Fuc(a1-2)Gal(b1-3)GalNAc(b1-4)[Neu5Ac(a2-3)]Gal(b1-4)Glc
# Outline: (§1)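 The binding signal is a Z-score computed within each array and averaged over linkers. Arrays of the same protein sequence at different concentrations or buffers were also averaged together. Data originate from 3228 arrays in the Consortium for Functional Glycomics database, kept only where the protein sequence was available.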
# [2] = biological target: Fuc(a1-2)[Gal(a1-3)]Gal(b1-3)GlcNAc
# Outline: as §1
# [3] = biological target: Fuc(a1-2)[GalNAc(a1-4)]Gal(b1-4)GlcNAc
# Outline: as §1
# Fuc(a1-4)GlcNAc = biological target: Fuc(a1-4)GlcNAc
# Outline: as §1
# Gal(a1-3)Gal(b1-4)GlcNAc = biological target: Gal(a1-3)Gal(b1-4)GlcNAc
# Outline: as §1
# [4] = biological target: Gal(b1-3)[Fuc(a1-4)]GlcNAc
# Outline: as §1
# [5] = biological target: Gal(b1-3)[Fuc(a1-4)]GlcNAc(b1-3)Gal(b1-4)[Fuc(a1-3)]GlcNAc
# Outline: as §1
# Gal3S(b1-3)GalNAc = biological target: Gal3S(b1-3)GalNAc
# Outline: as §1
# GalNAc(a1-3)Gal = biological target: GalNAc(a1-3)Gal
# Outline: as §1
# GalNAc(a1-3)GalNAc = biological target: GalNAc(a1-3)GalNAc
# Outline: as §1
# [6] = biological target: GalNAc(b1-3)Gal(a1-4)Gal(b1-4)GlcNAc
# Outline: as §1
# GlcA(b1-6)Gal = biological target: GlcA(b1-6)Gal
# Outline: as §1
# GlcNAc(b1-3)Gal(b1-4)Glc = biological target: GlcNAc(b1-3)Gal(b1-4)Glc
# Outline: as §1
# Man(a1-2)Man(a1-3)Man = biological target: Man(a1-2)Man(a1-3)Man
# Outline: as §1
# [7] = biological target: Man(a1-2)Man(a1-3)[Man(a1-2)Man(a1-6)]Man(a1-6)[Man(a1-3)[Man(a1-6)]Man(a1-6)]Man(b1-4)GlcNAc(b1-4)GlcNAc
# Outline: as §1
# [8] = biological target: Neu5Ac(a2-3)Gal(b1-3)[Neu5Ac(a2-3)Gal(b1-4)]GlcNAc
# Outline: as §1
# [9] = biological target: Neu5Ac(a2-3)Gal(b1-4)GlcNAc(b1-3)Gal(b1-4)GlcNAc(b1-3)Gal(b1-4)GlcNAc
# Outline: as §1
# [10] = biological target: Neu5Ac(a2-3)Gal(b1-4)GlcNAc6S
# Outline: as §1
# [11] = biological target: Neu5Ac(a2-3)Gal(b1-4)[Fuc(a1-3)]GlcNAc(b1-3)Gal(b1-4)GlcNAc
# Outline: as §1
# [12] = biological target: Neu5Ac(a2-6)Gal(b1-4)GlcNAc(b1-2)Man(a1-3)[Neu5Ac(a2-6)Gal(b1-4)GlcNAc(b1-2)Man(a1-6)]Man(b1-4)GlcNAc(b1-4)GlcNAc
# Outline: as §1
# [13] = biological target: Neu5Ac(a2-6)GalNAc(b1-4)GlcNAc
# Outline: as §1
# [14] = biological target: Neu5Gc(a2-3)Gal(b1-3)[Fuc(a1-4)]GlcNAc
# Outline: as §1
# Neu5Gc(a2-3)Gal(b1-4)Glc = biological target: Neu5Gc(a2-3)Gal(b1-4)Glc
# Outline: as §1
# Neu5Gc(a2-6)GalNAc = biological target: Neu5Gc(a2-6)GalNAc
# Outline: as §1
binder,measurement,setting,value
B1,glycan array binding signal (z-score),[1],2.76
same,glycan array binding signal (z-score),[2],-0.012
same,glycan array binding signal (z-score),[3],-0.255
same,glycan array binding signal (z-score),Fuc(a1-4)GlcNAc,-0.026
same,glycan array binding signal (z-score),Gal(a1-3)Gal(b1-4)GlcNAc,-0.036
same,glycan array binding signal (z-score),[4],-0.132
same,glycan array binding signal (z-score),[5],0.169
same,glycan array binding signal (z-score),Gal3S(b1-3)GalNAc,-0.095
same,glycan array binding signal (z-score),GalNAc(a1-3)Gal,1.42
same,glycan array binding signal (z-score),GalNAc(a1-3)GalNAc,0.045
same,glycan array binding signal (z-score),[6],0.285
same,glycan array binding signal (z-score),GlcA(b1-6)Gal,-0.256
same,glycan array binding signal (z-score),GlcNAc(b1-3)Gal(b1-4)Glc,1.12
same,glycan array binding signal (z-score),Man(a1-2)Man(a1-3)Man,-0.287
same,glycan array binding signal (z-score),[7],3.23
same,glycan array binding signal (z-score),[8],-0.269
same,glycan array binding signal (z-score),[9],-0.446
same,glycan array binding signal (z-score),[10],-0.267
same,glycan array binding signal (z-score),[11],0.517
same,glycan array binding signal (z-score),[12],-0.279
same,glycan array binding signal (z-score),[13],0.219
same,glycan array binding signal (z-score),[14],-0.343
same,glycan array binding signal (z-score),Neu5Gc(a2-3)Gal(b1-4)Glc,-0.187
same,glycan array binding signal (z-score),Neu5Gc(a2-6)GalNAc,1.03
